About 1,900 (3%) of roughly 64,000 compounds were called active. This is one part of a sample in which actives are shown more often than they occur.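 How the source made its calls: active means fluorescence rise, raw or as B-score row- and column-corrected plate score, outside the 99.7% band of its plate's samples, either direction; inactive means the rest.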
Each compound was assayed on Muscarinic acetylcholine receptor M1 (assay: M1 muscarinic receptor agonists, primary screen, CHO-M1 cells, Fluo-4 calcium, agonist mode (AID 626)). Settings: Fluo-4 calcium fluorescence, at 10 µM, hits give high values.

SMILES | B-score
CCOC(=O)c1cc2n(c1C)-c1ccccc1C2=O | 0.122 (inactive)
COc1ccccc1OCCC(=O)OCC(=O)NC(=O)NC(C)(C)C | -0.0604 (inactive)
COc1c(F)c(F)c(-c2csc(N)n2)c(F)c1F | -0.0216 (inactive)
COc1ccc(-c2c3c(=O)n(C)c(=O)n(C)c3cn2NC(C)=O)cc1 | 0.218 (inactive)
O=C(Oc1ccc2c(c1)CCC2)N1CCOCC1 | -0.594 (inactive)
COc1ccccc1Nc1nc(N)nc(CN(C)C2CCCCC2)n1 | 0.169 (inactive)
O=C(c1ccco1)N1CCN(CC(=O)N(C2CCCCC2)C2CCS(=O)(=O)C2)CC1 (configuration not stated) | 1.21 (inactive)
CN1C(C)(C)CC(NC(=O)CCC(=O)NC2CC(C)(C)N(C)C(C)(C)C2)CC1(C)C | -0.271 (inactive)
Cc1cc(NC(=O)CCC2COc3ccccc3O2)no1 (configuration not stated) | -0.76 (inactive)
CCOc1cc(N2CCOCC2)c(OCC)cc1NC(=O)COc1cccc2cccnc12 | 4.8 (active)
CCOc1ccc(NC(=O)N2CC=C(n3c(=O)[nH]c4ccccc43)CC2)cc1 | 3.49 (active)
Cn1c(=O)c2c(nc(NCCc3ccccc3)n2Cc2ccccc2)n(C)c1=O | -0.39 (inactive)
CCOc1cccc(/C(O)=C2/C(=O)C(=O)N(CCOC)C2c2ccncc2)c1 (configuration not stated) | -0.0327 (inactive)
Cc1noc(C)c1CSc1nc2cc(S(=O)(=O)N3CCOCC3)ccc2o1 | -0.0272 (inactive)
Cc1cc(OCCN2CCCC2)ccc1C(C)C | -1.57 (inactive)
CCn1c(SCCC(C)C)nnc1-c1c[nH]c2ccccc12 | 0.584 (inactive)
COc1ccc(-c2nnco2)cc1OC | 0.77 (inactive)
CCOc1cc(C(=S)N2CCOCC2)ccc1O | 0.0946 (inactive)
Cc1nn(C(=O)c2ccoc2C)c(N)c1-c1ccccc1 | 0.366 (inactive)
CCCc1cc(=O)[nH]c(SCC(=O)OCc2ccccc2)n1 | -0.24 (inactive)
Fc1ccc2[nH]c3c(N4CCSCC4)ncnc3c2c1 | 12.1 (active)
COc1ccc2oc(=O)c(C(=O)O)cc2c1 | -0.167 (inactive)
CCOC(=O)N1CCN(Cc2oc(CO)cc(=O)c2O)CC1 | 0.262 (inactive)

SMILES | B-score
CS(=O)(=O)N(Cc1nc2sc3c(c2c(=O)[nH]1)CCCC3)C1CCCCC1 | -0.0154 (inactive)
COc1ccc(CN(C(=O)c2cccs2)c2nccs2)cc1OC | -0.233 (inactive)
O=C(CN1CCOCC1)Nc1ccc(NC(=O)CN2CCOCC2)c(Cl)c1 | -0.0117 (inactive)
CCOC(=O)C1CCN(C(=O)c2oc3ccc(S(=O)(=O)N4CCCCCC4)cc3c2C)CC1 | 1.57 (inactive)
O=S1(=O)CC(NCc2ccccc2)C(Nc2ccc(Cl)cc2)C1 (configuration not stated) | -0.0591 (inactive)
COC(=O)c1ccccc1NC(=O)CN(Cc1ccccc1)S(C)(=O)=O | 0.117 (inactive)
N#Cc1c(NC(=O)CCCN2C(=O)c3ccccc3C2=O)oc(-c2ccccc2)c1-c1ccccc1 | -0.449 (inactive)
CN(C)/C=C/c1c(C#N)c(=O)ncn1Cc1ccccc1 | 1.01 (inactive)
CC(C)(C)NC(=O)c1cc(NC(=O)c2ccco2)cc(NC(=O)c2ccco2)c1 | 4.57 (inactive)
Cc1ccccc1Nc1nnc(C)c(=O)[nH]1 | -0.209 (inactive)
O=C(Nc1cc(N2CCOCC2)ncn1)NC1(C(F)(F)F)Oc2ccc(Cl)cc2O1 (configuration not stated) | 0.249 (inactive)
O=C1c2ccccc2-c2ncnc3c(N4CCOCC4)cc(N4CCOCC4)c1c23 | 2.4 (active)
CCCCCNC(=O)Cc1ccc(OC)cc1 | 1.29 (inactive)
COc1ccccc1N1CCN(C(=O)c2c(-c3c(Cl)cccc3Cl)noc2C)CC1 | 4.97 (active)
Cc1ccnc(NC(=O)c2ccc(NC(=O)c3ccco3)cc2)c1 | 1.71 (inactive)
CCC(C(=O)NC1CCCC1)N(C(=O)c1snc(C(N)=O)c1N)c1ccc2c(c1)OCCO2 (configuration not stated) | -0.647 (inactive)
CN1C(=O)c2ccc(NC(=O)C3CCCCC3)cc2C1=O | -1.25 (inactive)
O=C(Nc1nnc(CCc2ccccc2)s1)C1CCCO1 (configuration not stated) | -0.799 (inactive)
CCN1CCCC1CNc1ncnc2c1[nH]c1ccc(F)cc12 (configuration not stated) | 0.0374 (inactive)
COc1ccc(OC)c(S(=O)(=O)N(C)CC(=O)N2CCN(c3ccccc3)CC2)c1 | 0.148 (inactive)
O=C(COc1cccc(-n2cnnn2)c1)NCCC1=CCCCC1 | -0.532 (inactive)
CC1CCCC(C)N1C(=O)CN1CCN(c2nc(-c3ccc(F)cc3)cs2)CC1 (configuration not stated) | 2.64 (active)
C(=N\n1cnnc1)/c1cccnc1 | 7.81 (active)

SMILES | B-score
O=C(Nc1cccc(-c2nnc(-c3ccccc3)o2)c1)C1CCCO1 (configuration not stated) | 8.44 (active)
CC(=O)Nc1ccc(NC(=O)CN2CCCC(C)C2)c(Cl)c1 (configuration not stated) | 6.88 (active)
Oc1c(C(c2ccco2)N2CCC3(CC2)OCCO3)sc2ncnn12 (configuration not stated) | -0.563 (inactive)
O=C(Nc1ccccc1C(=O)N1CCOCC1)C1CCC(=O)N1C1CCCC1 (configuration not stated) | 0.307 (inactive)
CCCC(=O)Nc1ccccc1N1CCN(C(=O)c2ccccc2)CC1 | 0.545 (inactive)
CN1CCC2(CC1)NC(=O)NC2=O | -0.874 (inactive)
O=C(CSc1nnc(-c2ccco2)n1-c1ccccc1)NCCc1ccccc1 | 0.164 (inactive)
O=C(CN1CCN(c2nc(-c3ccccc3)cs2)CC1)NCc1ccc2c(c1)OCO2 | -0.269 (inactive)
COC(=O)Cn1cc(C(=O)c2cccs2)c2ccccc21 | -0.298 (inactive)
COc1ccc2nc(N3CCCC(O)C3)c(C#N)cc2c1 (configuration not stated) | 15 (active)
CN(C)CCCNc1c2c(c(C#N)c3nc4ccccc4n13)CCC2 | 0.715 (inactive)
O=C(CSCc1cccs1)N1CCCC1 | 4.57 (active)
CCOC(=O)N1CC=C2C(C#N)=C(N)C(C#N)(C#N)[C@H](c3cccs3)[C@H]2C1 | 3.8 (inactive)
COc1ccc(C(=O)CSc2nccc(=O)[nH]2)cc1 | 1.27 (inactive)
COCCNC(=O)C(c1ccc(C)o1)N(Cc1ccccc1)C(=O)Cn1nnc2ccccc21 (configuration not stated) | -0.295 (inactive)
CCOc1ccc(N2C(=O)CC(N(O)c3ccccc3)C2=O)cc1 (configuration not stated) | 0.335 (inactive)
CC(=O)N(CN1C(=O)C2CC=CCC2C1=O)c1cccc(Cl)c1 (configuration not stated) | -1.96 (inactive)
O=C(CSc1nnc(-c2ccco2)n1Cc1ccccc1)NC(=O)NCc1ccco1 | 2.23 (active)
Cc1ccc(-c2c3c(=O)n(C)c(=O)n(C)c3cn2-c2ccccc2O)cc1 | 0.252 (inactive)
CN(C)c1ccc(NC(=O)c2ccncc2)c2ccccc12 | 0.268 (inactive)
Cc1ccc(N2CCN(S(=O)(=O)c3ccc(F)cc3)CC2)c(C)c1 | 1.76 (inactive)

Source: PubChem BioAssay AID626 (Vanderbilt High Throughput Screening Facility, 2007)
